Experimental data from PubChem BioAssay (EPA / NIEHS).
Active and inactive are the calls of the source. Rule for the calls: active = hit-call score of the fitted dose curve at least 0.9, where 1 is the maximum; inactive = score below 0.9.

Experiment: APR_HepG2_CellCycleArrest_24hr: Apredica 24-hour HepG2 Assay for Cell Cycle Arrest (AID 2282905);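 note: cell cycle arrest scored as ratio of 2N to 4N nuclear DNA content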
Settings: imaging, actives raise or lower the signal
Outline: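 Readout: Hoechst 33342 nuclear DNA content by high-content fluorescent imaging, six images/well, 20x. Human HepG2 liver cells, 24 hr compound exposure, 0.39–200 uM, final DMSO 0.5% v/v. Gain or loss fitted relative to DMSO baseline.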

Row | Compound | outcome | AC50
1 | N#CN=C1SCCN1Cc1ccc(Cl)nc1 | inactive | –
2 | CCCC(=NOCC)C1=C(O)CC(CC(C)SCC)CC1=O (configuration not stated) | inactive | –
3 | CC1(C)CCC(=Cc2ccc(Cl)cc2)C1(O)Cn1cncn1 (configuration not stated) | – | 117 µM (active)
4 | Cc1cc(C)nc(Nc2ccccc2)n1 | – | 43.7 µM (active)
5 | CCOc1nc(C(Cl)(Cl)Cl)ns1 | inactive | –
6 | CC(C)Nc1nc(Cl)nc(NC(C)C)n1 | inactive | –
7 | O=c1n(Cl)c(=O)n(Cl)c(=O)n1Cl | inactive | –
8 | CCCN(CC)CC1COC2(CCC(C(C)(C)C)CC2)O1 (configuration not stated) | inactive | –
9 | Cc1nc(N(C)C)nc(OC(=O)N(C)C)c1C | inactive | –
10 | Clc1nc(Cl)nc(Nc2ccccc2Cl)n1 | inactive | –
11 | CS(=O)(=O)c1ccc(C(=O)C2C(=O)CCCC2=O)c([N+](=O)[O-])c1 | inactive | –
12 | Nc1c(Cl)c(F)nc(OCC(=O)O)c1Cl | inactive | –
13 | CCN(CC)c1nc(C)cc(OP(=S)(OC)OC)n1 | inactive | –
14 | CCCCC(O)(Cn1cncn1)c1ccc(Cl)cc1Cl (configuration not stated) | inactive | –
15 | COc1ccc(-c2ccccc2)cc1NNC(=O)OC(C)C | inactive | –
16 | CSC(=O)c1c(C(F)F)nc(C(F)(F)F)c(C(=O)SC)c1CC(C)C | inactive | –
17 | CCOC(=O)C(C)OC(=O)c1cc(Oc2ccc(C(F)(F)F)cc2Cl)ccc1[N+](=O)[O-] (configuration not stated) | inactive | –
18 | O=P(O)(O)CCCl | inactive | –

Row | Compound | outcome | AC50
19 | COCC(C)N(C(=O)CCl)c1c(C)csc1C (configuration not stated) | – | 109 µM (active)
20 | COC(=O)c1c(C(F)F)nc(C(F)(F)F)c(C2=NCCS2)c1CC(C)C | inactive | –
21 | CCN(CC)C(=O)C(C)Oc1cccc2ccccc12 (configuration not stated) | inactive | –
22 | CNC(=O)N(C)c1nnc(C(C)(C)C)s1 | inactive | –
23 | CCOP(=O)(OCC)Oc1nc(Cl)c(Cl)cc1Cl | inactive | –
24 | CC(C)C1(C)N=C(c2ncccc2C(=O)O)NC1=O (configuration not stated) | inactive | –
25 | CC(C)N1C(=O)c2ccccc2NS1(=O)=O | inactive | –
26 | COC(=O)NC(=S)Nc1ccccc1NC(=S)NC(=O)OC | inactive | –
27 | CC(C)(C)C(=O)C(Oc1ccc(Cl)cc1)n1cncn1 (configuration not stated) | inactive | –
28 | CCC(C)n1c(=O)[nH]c(C)c(Br)c1=O (configuration not stated) | inactive | –
29 | CCNP(=S)(OC)O/C(C)=C/C(=O)OC(C)C (configuration not stated) | inactive | –
30 | CC(C)NC(=O)N1CC(=O)N(c2cc(Cl)cc(Cl)c2)C1=O | inactive | –
31 | CCCCOCN(C(=O)CCl)c1c(CC)cccc1CC | inactive | –
32 | O=C(O)c1c(Cl)ccc2cc(Cl)cnc12 | inactive | –
33 | CO/N=C(/C1=NOCCO1)c1ccccc1Oc1ncnc(Oc2ccccc2Cl)c1F | inactive | –
34 | CC1(C)C(C=C(Cl)Cl)C1C(=O)OC(C#N)c1cccc(Oc2ccccc2)c1 (configuration not stated) | – | 35.1 µM (active)
35 | Nc1c(Cl)c(Cl)nc(C(=O)O)c1Cl | inactive | –
36 | CC1(C)CON(Cc2ccccc2Cl)C1=O | inactive | –

Experiment: APR_HepG2_NuclearSize_24hr: Apredica 24-hour HepG2 Assay for Nuclear Size (AID 2282907)
Settings: high-content imaging, actives raise or lower the signal
Outline: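 Read-out: nuclear diameter from Hoechst 33342 (2 ug/mL) imaging of fixed HepG2 cells, 20x, six fields/well. Compounds ran at 0.39–200 uM for 24 hr, 0.5% DMSO final. Gain or loss was fitted bidirectionally relative to the DMSO baseline.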

Row | Compound | outcome
37 | N#CN=C1SCCN1Cc1ccc(Cl)nc1 | inactive
38 | CCCC(=NOCC)C1=C(O)CC(CC(C)SCC)CC1=O (configuration not stated) | inactive
39 | CC1(C)CCC(=Cc2ccc(Cl)cc2)C1(O)Cn1cncn1 (configuration not stated) | inactive
40 | Cc1cc(C)nc(Nc2ccccc2)n1 | inactive
41 | CCOc1nc(C(Cl)(Cl)Cl)ns1 | inactive
42 | CC(C)Nc1nc(Cl)nc(NC(C)C)n1 | inactive
43 | O=c1n(Cl)c(=O)n(Cl)c(=O)n1Cl | inactive
44 | CCCN(CC)CC1COC2(CCC(C(C)(C)C)CC2)O1 (configuration not stated) | inactive
45 | Cc1nc(N(C)C)nc(OC(=O)N(C)C)c1C | inactive
46 | Clc1nc(Cl)nc(Nc2ccccc2Cl)n1 | inactive
47 | CS(=O)(=O)c1ccc(C(=O)C2C(=O)CCCC2=O)c([N+](=O)[O-])c1 | inactive
48 | Nc1c(Cl)c(F)nc(OCC(=O)O)c1Cl | inactive
49 | CCN(CC)c1nc(C)cc(OP(=S)(OC)OC)n1 | inactive
50 | CCCCC(O)(Cn1cncn1)c1ccc(Cl)cc1Cl (configuration not stated) | inactive
51 | COc1ccc(-c2ccccc2)cc1NNC(=O)OC(C)C | inactive
52 | CSC(=O)c1c(C(F)F)nc(C(F)(F)F)c(C(=O)SC)c1CC(C)C | inactive
53 | CCOC(=O)C(C)OC(=O)c1cc(Oc2ccc(C(F)(F)F)cc2Cl)ccc1[N+](=O)[O-] (configuration not stated) | inactive
54 | O=P(O)(O)CCCl | inactive

Row | Compound | outcome
55 | COCC(C)N(C(=O)CCl)c1c(C)csc1C (configuration not stated) | inactive
56 | COC(=O)c1c(C(F)F)nc(C(F)(F)F)c(C2=NCCS2)c1CC(C)C | inactive
57 | CCN(CC)C(=O)C(C)Oc1cccc2ccccc12 (configuration not stated) | inactive
58 | CNC(=O)N(C)c1nnc(C(C)(C)C)s1 | inactive
59 | CCOP(=O)(OCC)Oc1nc(Cl)c(Cl)cc1Cl | inactive
60 | CC(C)C1(C)N=C(c2ncccc2C(=O)O)NC1=O (configuration not stated) | inactive
61 | CC(C)N1C(=O)c2ccccc2NS1(=O)=O | inactive
62 | COC(=O)NC(=S)Nc1ccccc1NC(=S)NC(=O)OC | inactive
63 | CC(C)(C)C(=O)C(Oc1ccc(Cl)cc1)n1cncn1 (configuration not stated) | inactive
64 | CCC(C)n1c(=O)[nH]c(C)c(Br)c1=O (configuration not stated) | inactive
65 | CCNP(=S)(OC)O/C(C)=C/C(=O)OC(C)C (configuration not stated) | inactive
66 | CC(C)NC(=O)N1CC(=O)N(c2cc(Cl)cc(Cl)c2)C1=O | inactive
67 | CCCCOCN(C(=O)CCl)c1c(CC)cccc1CC | inactive
68 | O=C(O)c1c(Cl)ccc2cc(Cl)cnc12 | inactive
69 | CO/N=C(/C1=NOCCO1)c1ccccc1Oc1ncnc(Oc2ccccc2Cl)c1F | inactive
70 | CC1(C)C(C=C(Cl)Cl)C1C(=O)OC(C#N)c1cccc(Oc2ccccc2)c1 (configuration not stated) | inactive
71 | Nc1c(Cl)c(Cl)nc(C(=O)O)c1Cl | inactive
72 | CC1(C)CON(Cc2ccccc2Cl)C1=O | inactive
